Test results reported in PubChem BioAssay.
For part of these data: Entries with a potency or affinity are not part of this list. Activity calls are given as the source filed them.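 Rule for the calls, unless noted: active = calcium signal rise above buffer-control mean plus 5 SD in both duplicates, and also a hit in the primary screen; inactive = the rest.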

Experiments:
[1] = system: TRPC4 beta (transient receptor potential cation channel C4), mouse; experiment: activators of mouse TRPC4 channel, confirmation, cell-based, Fluo4 calcium, HEK293 TRPC4beta/mu-opioid, duplicates, 10 µM (AID 2426;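 active = fluorescence ratio normalized to control raised more than 50% in primary screen plus both repeat runs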;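 for activation: percent rise of integrated ratio over buffer wells lacking compound which define 0%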); settings: Fluo4 calcium fluorescence, at 10 µM; hits give high values
[2] = system: transient receptor potential cation channel C4 beta (TRPC4), mouse; experiment: activators of mouse TRPC4 channel, confirmation, cell-based, second round, Fluo4, HEK293 TRPC4beta/mu-opioid, 1 µM (AID 2461;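 active = primary screen active and over 50% activation in each of two duplicate runs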); settings: Fluo4 calcium fluorescence, at 1 µM; hits give high values
[3] = system: TRPC4 (transient receptor potential cation channel C4 beta), mouse; experiment: positive allosteric modulators of mouse TRPC4, confirmation, cell-based, second round, Fluo-4, HEK293 TRPC4beta/mu-opioid, 1 µM (AID 2554;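 active = primary screen hit whose fluorescence ratio, in both repeats, exceeds the weak agonist control mean by 3 SD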); settings: DAMGO EC20, Fluo-4 calcium flux, at 1 µM; hits give high values
[4] = system: TRPC4 beta (transient receptor potential cation channel C4), mouse; experiment: positive allosteric modulators of mouse TRPC4, confirmation, cell-based, Fluo-4, HEK293 TRPC4beta/mu-opioid (AID 2555;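 active = primary screen hit whose calcium fluorescence ratio, in both repeats, exceeds the weak agonist control mean by 3 SD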); settings: DAMGO EC20, Fluo-4 calcium flux, at 10 µM; hits give high values
[5] = target: Short transient receptor potential channel 4 (Mus musculus) (UniProt Q9QUQ5); experiment: inhibitors of mouse TRPC4 channel, confirmation, cell-based, Fluo4, HEK293 TRPC4beta/mu-opioid (AID 2636;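 active = calcium signal cut by more than 3 SD below the full-agonist control yet still positive, in both repeats and the earlier primary screen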); settings: DAMGO, Fluo4 calcium flux, at 10 µM; hits give high values
[6] = target: Short transient receptor potential channel 4 (Mus musculus) (UniProt Q9QUQ5); experiment: inhibitors of mouse TRPC4 channel, confirmation, cell-based, second round, Fluo4, HEK293 TRPC4beta/mu-opioid, 1 µM (AID 2637;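 active = calcium signal ratio cut to more than 3 SD under the fully stimulated control mean yet still positive, in both repeats and the primary screen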;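 for inhibition: percent of integrated ratio relative to wells lacking test compound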); settings: Fluo4 calcium flux, DAMGO, at 1 µM; hits give high values
[7] = target: Short transient receptor potential channel 4 (Mus musculus) (UniProt Q9QUQ5); experiment: TRPC4 positive allosteric modulators, dose response, cell-based, HEK293 TRPC4/mu-opioid, Fluo-4 calcium, EC20 DAMGO (AID 434941;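 active = earlier screen potentiator hit that boosts the TRPC4 ion channel at some dose, with a dose response; inactive = no potentiation, no dose response, or not a prior hit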;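 note: calcium entry triggered by an EC20 dose of DAMGO at the co-expressed mu-opioid receptor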)
[8] = target: Short transient receptor potential channel 6 (Mus musculus) (UniProt Q61143); experiment: inhibition of mouse TRPC6 channel, confirmation, selectivity assay for TRPC4 inhibitor project, cell-based, HEK293, membrane potential dye, duplicate (AID 434948;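 active = active in primary screen and both duplicates, each dropping signal beyond three positive-control SD with fluorescence still positive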); settings: HEK293 TRPC6, membrane potential dye fluorescence, at 10 µM, stimulated with maximal-effect acetylcholine; hits give high values
[9] = target: Short transient receptor potential channel 6 (Mus musculus) (UniProt Q61143); experiment: activation of mouse TRPC6 channel, confirmation, selectivity assay for TRPC4 activator project, cell-based, HEK293, membrane potential dye, duplicate (AID 434950;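 active = membrane potential signal rise above negative control mean plus 3 SD in both duplicates, also active in the earlier TRPC4 screen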;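 for activation: 0% = buffer only wells and 100% = acetylcholine maximal-effect wells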); settings: HEK293 TRPC6, membrane potential fluorescence, at 10 µM; hits give high values
[10] = target: Short transient receptor potential channel 6 (Mus musculus) (UniProt Q61143); experiment: TRPC6 potentiation by TRPC4 potentiator hits, confirmation, selectivity assay for TRPC4 potentiator project, HEK293 cells, membrane potential dye, duplicate (AID 434952;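 active = compound raising the membrane signal above positive-control mean plus 3 SD in both repeats, and a primary screen hit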); settings: HEK293 TRPC6, membrane potential dye fluorescence, at 10 µM, maximal acetylcholine added after compound; hits give high values
[11] = target: Short transient receptor potential channel 4 (Mus musculus) (UniProt Q9QUQ5); experiment: calcium flux activators in TRPC4/5HT1a cells, counter-screen for TRPC4 activator project, cell-based, second counter screen, HEK293 TRPC4/5HT1a, Fluo-4 (AID 434977); settings: Fluo-4 calcium flux, at 10 µM; hits give high values;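 for activation: plate controls were assay buffer for no effect and maximal serotonin response for full effect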
[12] = calcium flux inhibitors in TRPC4/5HT1a cells, confirmation, counter-screen for TRPC4 inhibitor project, cell-based, second counter screen, HEK293 TRPC4/5HT1a, Fluo-4 (AID 434978;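 active = primary screen active whose calcium signal fell more than 3 SD beyond the full-serotonin control mean in both duplicate plates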;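 for outcome: serotonin given first at submaximal then at maximal dose after compound preincubation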); settings: Fluo-4 calcium flux, at 10 µM, serotonin added to trigger calcium flux; hits give high values
[13] = system: TRPC4 (mouse), co-expressed with 5HT1a in HEK293; experiment: calcium flux potentiators in TRPC4/5HT1a cells, confirmation, counter-screen for TRPC4 potentiator project, cell-based, second counter screen, HEK293 TRPC4/5HT1a, Fluo-4 (AID 434979;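 active = signal rise over 3 SD above mean of control wells given weak agonist, in both repeats and first screen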); settings: Fluo-4 calcium flux, at 10 µM, serotonin added at its EC20 dose; hits give high values
[14] = calcium flux activation in mu-opioid HEK293 cells, confirmation, counter-screen for TRPC4 activator project, cell-based, HEK293 mu-opioid receptor line (AID 449723;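 active = hit in primary screen, with calcium signal over 5 SD above buffer well mean in both duplicates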;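 note: counter screen cells carry the mu-opioid receptor alone and lack TRPC4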); settings: Fluo-4 calcium fluorescence, at 10 µM; hits give high values
[15] = calcium flux enhancement in mu-opioid HEK293 cells, confirmation, counter-screen for TRPC4 allosteric potentiator project, cell-based, HEK293 mu-opioid receptor line (AID 449724;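 active = calcium signal rise more than 3 SD above the low-dose agonist control mean, in both duplicate plates and the primary screen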); settings: Fluo-4 calcium flux, at 10 µM, compound added before EC20 DAMGO stimulus; hits give high values
[16] = target: Short transient receptor potential channel 4 (Mus musculus) (UniProt Q9QUQ5); experiment: mouse TRPC4 channel inhibitors, dose response, cell-based, HEK293 TRPC4/mu-opioid, Fluo-4 calcium (AID 434942;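 active = primary screen inhibitor hit that blocks the TRPC4 channel at some tested dose, yielding a dose curve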)
[17] = thallium flux activation in parental CHO cells, counter-screen for KCNQ1 potentiator project (AID 493006;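 active = duplicate-averaged activation above buffer control mean plus 5 SD of those controls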;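 for activation: fluorescence ratio of max minus min over baseline after K+ and Tl+ depolarization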); settings: parental CHO-K1 cells, FluxOR thallium flux, at 10 µM; hits give high values
[18] = target: Potassium voltage-gated channel subfamily KQT member 1 (Homo sapiens) (UniProt P51787); experiment: KCNQ1 potassium channel potentiators, confirmation, FluxOR thallium flux, CHO cells, duplicates (AID 493007;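 active = potentiation averaged over duplicate wells exceeding buffer-only control mean by more than 3 SD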;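 for outcome: cells depolarized by a potassium plus thallium sulfate stimulus after compound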;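 for potentiation: 0% = buffer-only wells and 100% = R-L3 activator control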); settings: KCNQ1 cell line, FluxOR thallium flux fluorescence, at 10 µM; hits give high values, % of reference activator effect, buffer zero
[19] = target: Potassium voltage-gated channel subfamily KQT member 2 (Rattus norvegicus) (UniProt O88943); experiment: rat KCNQ2 channel potentiation, selectivity assay for KCNQ1 potentiator project, KCNQ2-CHO-K1 cells (AID 493009;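 active = mean duplicate potentiation above the buffer control mean plus 5 SD of buffer wells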;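 note: assay conditions were tuned for KCNQ1 rather than KCNQ2 modulators; signal is max minus min fluorescence divided by baseline after thallium stimulus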); settings: FluxOR thallium flux fluorescence, at 10 µM; hits give high values, scaled: buffer 0, activator control 100
[20] = target: Potassium voltage-gated channel subfamily KQT member 1 (Homo sapiens) (UniProt P51787); experiment: KCNQ1 channel current potentiators, confirmation, orthogonal assay for KCNQ1 potentiator project, IonWorks patch clamp, KCNQ1-CHO cells (AID 493184;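 active = current rise at least 3 SD above the untreated control mean in each of two repeat wells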); settings: automated patch clamp current, at 10 µM; hits give high values

Chain of Potassium voltage-gated channel subfamily KQT member 1 (Homo sapiens) (P51787 whole entry, looked up): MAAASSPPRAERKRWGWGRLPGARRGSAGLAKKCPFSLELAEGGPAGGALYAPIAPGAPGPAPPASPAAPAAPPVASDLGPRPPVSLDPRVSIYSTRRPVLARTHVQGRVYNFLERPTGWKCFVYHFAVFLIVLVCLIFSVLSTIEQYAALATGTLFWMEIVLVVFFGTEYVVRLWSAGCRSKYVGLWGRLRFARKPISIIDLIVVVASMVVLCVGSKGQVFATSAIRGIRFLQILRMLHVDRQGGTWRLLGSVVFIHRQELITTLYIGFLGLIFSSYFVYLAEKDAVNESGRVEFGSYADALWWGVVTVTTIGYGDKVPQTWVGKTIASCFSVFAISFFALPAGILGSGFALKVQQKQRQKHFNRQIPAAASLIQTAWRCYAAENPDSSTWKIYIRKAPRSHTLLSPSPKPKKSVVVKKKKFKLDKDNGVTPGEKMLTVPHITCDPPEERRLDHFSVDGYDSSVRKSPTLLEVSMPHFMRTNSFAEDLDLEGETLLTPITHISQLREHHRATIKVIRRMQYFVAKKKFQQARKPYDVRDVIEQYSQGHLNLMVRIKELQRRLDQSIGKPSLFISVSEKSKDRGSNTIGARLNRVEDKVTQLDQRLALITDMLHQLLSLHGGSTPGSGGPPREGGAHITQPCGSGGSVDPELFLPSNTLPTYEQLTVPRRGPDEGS
Chain of Short transient receptor potential channel 4 (Mus musculus) (Q9QUQ5 whole entry, looked up): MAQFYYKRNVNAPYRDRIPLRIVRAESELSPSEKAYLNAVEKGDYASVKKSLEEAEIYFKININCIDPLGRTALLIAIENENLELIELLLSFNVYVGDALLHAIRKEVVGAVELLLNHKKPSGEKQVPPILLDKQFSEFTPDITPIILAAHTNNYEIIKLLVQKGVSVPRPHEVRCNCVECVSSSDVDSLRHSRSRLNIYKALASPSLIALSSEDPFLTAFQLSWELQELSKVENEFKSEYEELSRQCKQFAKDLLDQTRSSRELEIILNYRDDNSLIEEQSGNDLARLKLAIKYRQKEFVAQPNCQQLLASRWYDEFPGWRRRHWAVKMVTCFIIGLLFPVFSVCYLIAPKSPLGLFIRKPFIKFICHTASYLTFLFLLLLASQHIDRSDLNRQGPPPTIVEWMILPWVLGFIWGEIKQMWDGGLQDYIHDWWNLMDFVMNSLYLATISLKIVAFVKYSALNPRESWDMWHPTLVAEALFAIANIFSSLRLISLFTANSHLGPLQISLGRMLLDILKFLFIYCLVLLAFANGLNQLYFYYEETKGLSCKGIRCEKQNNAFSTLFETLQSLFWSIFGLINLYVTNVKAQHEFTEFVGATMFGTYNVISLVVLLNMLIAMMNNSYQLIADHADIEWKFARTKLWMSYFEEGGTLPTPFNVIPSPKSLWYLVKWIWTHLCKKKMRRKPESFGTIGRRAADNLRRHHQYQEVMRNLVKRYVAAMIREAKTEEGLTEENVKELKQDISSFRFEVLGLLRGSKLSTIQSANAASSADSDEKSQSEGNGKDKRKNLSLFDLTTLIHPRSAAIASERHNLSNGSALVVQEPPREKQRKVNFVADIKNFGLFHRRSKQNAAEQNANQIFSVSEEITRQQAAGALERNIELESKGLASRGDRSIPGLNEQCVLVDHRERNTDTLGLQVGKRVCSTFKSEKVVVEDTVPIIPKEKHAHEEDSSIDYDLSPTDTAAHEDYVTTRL
Chain of Short transient receptor potential channel 6 (Mus musculus) (Q61143 whole entry, looked up): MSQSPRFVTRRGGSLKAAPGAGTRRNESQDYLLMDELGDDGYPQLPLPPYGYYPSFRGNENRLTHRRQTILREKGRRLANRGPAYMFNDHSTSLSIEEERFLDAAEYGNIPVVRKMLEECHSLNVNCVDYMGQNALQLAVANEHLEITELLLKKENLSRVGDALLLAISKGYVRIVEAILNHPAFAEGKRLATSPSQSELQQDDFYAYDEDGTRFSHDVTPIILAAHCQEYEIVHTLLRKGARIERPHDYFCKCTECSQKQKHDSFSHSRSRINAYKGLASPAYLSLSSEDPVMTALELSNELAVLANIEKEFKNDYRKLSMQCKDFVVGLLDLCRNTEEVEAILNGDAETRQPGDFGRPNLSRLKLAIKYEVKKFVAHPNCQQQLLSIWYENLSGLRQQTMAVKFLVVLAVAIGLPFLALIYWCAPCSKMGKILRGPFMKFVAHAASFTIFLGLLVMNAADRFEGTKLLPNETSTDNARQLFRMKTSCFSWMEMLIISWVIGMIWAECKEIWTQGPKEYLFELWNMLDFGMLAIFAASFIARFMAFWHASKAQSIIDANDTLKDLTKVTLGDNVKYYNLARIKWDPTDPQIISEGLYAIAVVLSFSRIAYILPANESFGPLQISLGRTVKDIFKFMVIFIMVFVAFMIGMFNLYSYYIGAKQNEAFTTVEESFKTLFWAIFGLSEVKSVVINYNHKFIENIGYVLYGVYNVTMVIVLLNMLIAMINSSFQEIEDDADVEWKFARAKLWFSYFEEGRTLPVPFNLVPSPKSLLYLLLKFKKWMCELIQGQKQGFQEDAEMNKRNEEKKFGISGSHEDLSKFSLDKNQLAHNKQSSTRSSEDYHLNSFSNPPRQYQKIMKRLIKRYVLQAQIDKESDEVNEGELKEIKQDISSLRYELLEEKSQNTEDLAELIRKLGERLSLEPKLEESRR
Chain of Potassium voltage-gated channel subfamily KQT member 2 (Rattus norvegicus) (O88943 whole entry, looked up): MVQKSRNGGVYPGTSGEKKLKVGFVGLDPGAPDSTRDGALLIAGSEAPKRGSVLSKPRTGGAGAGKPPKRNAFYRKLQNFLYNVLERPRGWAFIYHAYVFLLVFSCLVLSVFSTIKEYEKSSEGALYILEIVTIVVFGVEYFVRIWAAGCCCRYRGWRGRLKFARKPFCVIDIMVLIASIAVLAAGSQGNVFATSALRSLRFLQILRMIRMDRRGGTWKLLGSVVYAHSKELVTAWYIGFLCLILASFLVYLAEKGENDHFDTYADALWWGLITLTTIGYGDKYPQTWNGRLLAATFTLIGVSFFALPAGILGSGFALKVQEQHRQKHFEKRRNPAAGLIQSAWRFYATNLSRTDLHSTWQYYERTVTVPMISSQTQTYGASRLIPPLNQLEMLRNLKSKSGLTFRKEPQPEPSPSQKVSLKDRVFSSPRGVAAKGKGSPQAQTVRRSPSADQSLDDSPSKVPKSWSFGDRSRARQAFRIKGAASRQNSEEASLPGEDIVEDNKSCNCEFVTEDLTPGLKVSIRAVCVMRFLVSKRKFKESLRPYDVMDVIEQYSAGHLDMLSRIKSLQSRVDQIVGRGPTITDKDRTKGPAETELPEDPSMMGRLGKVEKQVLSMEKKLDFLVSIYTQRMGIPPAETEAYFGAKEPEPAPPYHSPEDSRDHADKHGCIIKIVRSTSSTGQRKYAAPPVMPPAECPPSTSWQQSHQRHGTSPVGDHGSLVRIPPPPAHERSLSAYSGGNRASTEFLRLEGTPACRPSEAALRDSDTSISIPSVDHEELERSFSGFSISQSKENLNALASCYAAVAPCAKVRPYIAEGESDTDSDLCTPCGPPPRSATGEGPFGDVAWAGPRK

CN(C)/C=C1\C(=O)N(c2ccc([N+](=O)[O-])cc2)N=C1c1ccccc1
inactive: outcome [2] | outcome [3] | outcome [4] | outcome [6] | outcome [7] | outcome [8] | outcome [9] | outcome [10] | outcome [13] | outcome [14] | outcome [15]
active: activation [1] 76% | inhibition [5] 85% | activation [11] 68.6% | inhibition [12] -1.74%

O=c1c2ccccc2[nH]c(=S)n1Cc1cccnc1
active: inhibition [5] 94%
inactive: outcome [1] | outcome [2] | outcome [3] | outcome [4] | outcome [6] | outcome [7] | outcome [8] | outcome [9] | outcome [10] | outcome [11] | outcome [12] | outcome [13] | outcome [14] | outcome [15]

CC(C)(C)C(=O)NC(=S)NNC(=O)C(c1ccccc1)c1ccccc1
active: activation [1] 286% | activation [9] 46% | activation [11] 158% | activation [14] 119% | potentiation [18] 22%
inactive: outcome [2] | outcome [3] | outcome [4] | outcome [5] | outcome [6] | outcome [7] | outcome [16] | outcome [8] | outcome [10] | outcome [12] | outcome [13] | outcome [15] | outcome [17] | outcome [19] | outcome [20]

COc1ccc(C(=O)NNC(=S)NC(=O)c2ccccc2)cc1
inactive: outcome [2] | outcome [3] | outcome [4] | outcome [5] | outcome [6] | outcome [7] | outcome [16] | outcome [8] | outcome [10] | outcome [12] | outcome [13] | outcome [15] | outcome [17] | outcome [20]
active: activation [1] 130% | activation [9] 32% | activation [11] 87.5% | activation [14] 32.5% | potentiation [18] 58.5% | potentiation [19] 166%

Cc1onc(-c2ccccc2)c1C(=O)NNC(=S)NC(=O)c1ccc(Br)cc1
active: activation [1] 263% | activation [11] 190% | activation [14] 70.7%
inactive: outcome [2] | outcome [3] | outcome [4] | outcome [5] | outcome [6] | outcome [7] | outcome [16] | outcome [8] | outcome [9] | outcome [10] | outcome [12] | outcome [13] | outcome [15] | outcome [17] | outcome [18] | outcome [19] | outcome [20]

CN(C)CCCN(C(=O)c1ccc(S(=O)(=O)N(C)C)cc1)c1nc2ccc(F)cc2s1
inactive: outcome [2] | outcome [3] | outcome [4] | outcome [5] | outcome [7] | outcome [8] | outcome [9] | outcome [10] | outcome [11] | outcome [12] | outcome [13] | outcome [14] | outcome [15]
active: activation [1] 59% | inhibition [6] 37%

CCCCC(=O)NNC(=S)NC(=O)C(c1ccccc1)c1ccccc1
inactive: outcome [2] | outcome [3] | outcome [4] | outcome [5] | outcome [6] | outcome [7] | outcome [16] | outcome [8] | outcome [10] | outcome [12] | outcome [13] | outcome [15] | outcome [17] | outcome [18] | outcome [19] | outcome [20]
active: activation [1] 122% | activation [9] 42% | activation [11] 96.7% | activation [14] 31.6%

Cc1cccc(C(=O)NNC(=S)NC(=O)c2ccccc2)c1
inactive: outcome [2] | outcome [3] | outcome [4] | outcome [5] | outcome [6] | outcome [7] | outcome [16] | outcome [8] | outcome [10] | outcome [12] | outcome [13] | outcome [15] | outcome [17] | outcome [20]
active: activation [1] 230% | activation [9] 54.5% | activation [11] 153% | activation [14] 83.3% | potentiation [18] 74.5% | potentiation [19] 192%

COc1ccc(C(=O)NC(=S)NNC(=O)c2cccc(C)c2)cc1
inactive: outcome [2] | outcome [3] | outcome [4] | outcome [5] | outcome [6] | outcome [7] | outcome [16] | outcome [8] | outcome [10] | outcome [12] | outcome [13] | outcome [15] | outcome [17] | outcome [20]
active: activation [1] 142% | activation [9] 27% | activation [11] 133% | activation [14] 40.2% | potentiation [18] 128% | potentiation [19] 227%

O=C(Nc1nnc(-c2cccs2)o1)c1cccc(C(F)(F)F)c1
inactive: outcome [2] | outcome [3] | outcome [4] | outcome [5] | outcome [6] | outcome [7] | outcome [16] | outcome [8] | outcome [9] | outcome [10] | outcome [12] | outcome [13] | outcome [15] | outcome [20]
active: activation [1] 151% | activation [11] 57.6% | activation [14] 29.9% | activation [17] 208% | potentiation [18] 50%

CC1CN(C(=O)c2ccc(NS(=O)(=O)c3ccc(C(C)(C)C)cc3)cc2)CC(C)O1 (centres undefined)
active: activation [1] 63% | activation [9] 39.5% | activation [11] 30.9% | activation [14] 16.1%
inactive: outcome [2] | outcome [3] | outcome [4] | outcome [5] | outcome [6] | outcome [7] | outcome [16] | outcome [8] | outcome [10] | outcome [12] | outcome [13] | outcome [15] | outcome [17] | outcome [18] | outcome [19] | outcome [20]

COc1ccccc1NS(=O)(=O)c1cccc(C(=O)NC2CCN(Cc3ccccc3)CC2)c1
inactive: outcome [2] | outcome [3] | outcome [4] | outcome [5] | outcome [7] | outcome [8] | outcome [10] | outcome [11] | outcome [12] | outcome [13] | outcome [14] | outcome [15]
active: activation [1] 90% | inhibition [6] 72% | activation [9] 38.5%

C/C=C(\C)CN1CCC(n2nccc2NC(=O)CCc2ccccc2)CC1
inactive: outcome [1] | outcome [2] | outcome [3] | outcome [4] | outcome [7] | outcome [8] | outcome [10] | outcome [11] | outcome [12] | outcome [13] | outcome [14] | outcome [15]
active: inhibition [5] 97% | inhibition [6] 86% | activation [9] 58.5%
